hcDAF-12 act – H. contortus DAF-12 activation, primary screen. HEK293 hcDAF-12 lit1-tk-luc reporter, luminescence; 0% DMSO, 100% Δ7-dafachronic acid. activation, % at 6.8 µM. actives 1.4% (n = 370,000). AID 652067;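 active = activation above the mean of all tested compounds plus 3 SD, cut at about 5.5% in these data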;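 also: 100% = response to 3 µM Δ7-dafachronic acid high control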
DAX1 inh-1 – DAX1 (NR0B1) inhibition, primary screen. inhibition, % at 6.8 µM. actives 1.1% (n = 370,000). HEK293T StAR-luciferase reporter, SF-1/DAX-1 repression relief;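 active = inhibition above the mean over all tested compounds plus 3 SD, cut at about 3.6% in these data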;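 also: 0% = DAX-1 cells with DMSO and 100% = cells lacking DAX-1 with DMSO; higher inhibition means more luminescence from relief of DAX-1 repression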
hgDAF12 agonist – activates the H. glycines DAF-12 receptor ligand-binding domain; actives 1.8% (n = 370,000); HEK293 GAL4-hgDAF12 UAS-luciferase reporter, agonist luminescence; normalized to butyrate control; activation, % at 6.8 µM;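 active = activation above a cutoff set at the mean of all screened compounds plus 3 SD, cut at about 10% in these data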;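 also: 0% = DMSO wells and 100% = sodium butyrate wells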
DAX1 inh-2 – inhibits human nuclear receptor DAX1. P51843. HEK293 Gal4-DAX1 luciferase reporter, luminescence. inhibition, % at 6.75 µM. actives 0.99% (n = 340,000). AID 504766;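 active = inhibition above the mean over all tested compounds plus 3 SD, cut at about 4.2% in these data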;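 also: 0% = DAX1-transfected cells with DMSO and 100% = empty-vector control cells with DMSO; inhibition shows as a rise in luminescence from relieved DAX1 repression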
Target sequence (P51843 207-470 limits assumed): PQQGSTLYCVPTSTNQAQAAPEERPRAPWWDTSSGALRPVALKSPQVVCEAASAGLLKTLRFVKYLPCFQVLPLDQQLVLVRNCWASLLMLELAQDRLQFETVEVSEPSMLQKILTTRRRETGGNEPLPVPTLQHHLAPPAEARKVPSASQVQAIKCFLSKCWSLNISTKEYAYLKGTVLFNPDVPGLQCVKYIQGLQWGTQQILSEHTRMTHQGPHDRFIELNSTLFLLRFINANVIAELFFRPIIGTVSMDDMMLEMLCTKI
ssDAF12 agonist – S. stercoralis DAF-12 activation, primary screen; HEK293 ssDAF-12/GRIP1 lit1-tk-luc reporter, luminescence; % of 3 µM dafachronic acid response; activation, % at 6.8 µM; actives 1% (n = 370,000);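 active = activation above the mean over all tested compounds plus 3 SD, cut at about 0.9% in these data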;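 also: 0% = DMSO-only wells and 100% = 3 µM delta7-dafachronic acid wells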
DAX1 inh confirm – confirmation of human DAX1 (NR0B1) inhibitors | shares compounds with DAX1 inh-1 | HEK293T StAR-promoter luciferase reporter, SF-1/DAX-1 repression | inhibition, % at 6.8 µM | actives 87% (n = 2,400) | AID 652134;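 active = inhibition above the average of every tested compound plus 3 SD, cut at about 3.8% in these data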;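 also: 0% = DAX-1 cells with DMSO and 100% = no DAX-1 control cells with DMSO; active compounds raise luminescence by relieving repression of the StAR reporter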
SF1 AF2mut Luc – nonselective inhibitor or artifact in SF-1 mutant DAX1 counter-screen. shares compounds with DAX1 inh-1. HEK293 StAR-luciferase, SF-1 AF2 mutant, luminescence. inhibition, % at 6.8 µM. actives 78% (n = 2,400). AID 652136;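 active = inhibition above the mean of all tested compounds plus 3 SD, cut at about 3% in these data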;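 also: 0% = DAX-1 transfected cells with DMSO and 100% = cells without DAX-1 with DMSO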
LXRb hcDAF ctr – LXR-beta agonism as hcDAF-12 counter-screen; shares compounds with hcDAF-12 act; HEK293 Gal4-LXR tk-luc reporter, luminescence, 24 h; normalized: DMSO 0%, positive control 100%; activation, % at 6.8 µM; 3,400 tested, under 10 active;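 active = mean percent activation of the reporter above a cutoff set as the average over tested compounds plus their standard deviation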
hcDAF12 conf – confirmation of H. contortus DAF-12 agonists | actives 61% (n = 3,400) | HEK293 hcDAF-12 lit1-tk-luc reporter, luminescence; % of Δ7-dafachronic acid response | shares compounds with hcDAF-12 act | AID 743032 | activation, % at 6.8 µM;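 active = mean activation across triplicate tests above the threshold derived from the earlier primary screen, cut at about 5.5% in these data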;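 also: 0% = DMSO only wells and 100% = 3 µM Δ7-dafachronic acid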
Starred values were filed as active, the others as inactive; . = not tested or not shown. Sampled rows, rich in hits. Any-hit rate of the full collection: about 4.1%.

SMILES	hcDAF-12 act	DAX1 inh-1	hgDAF12 agonist	DAX1 inh-2	ssDAF12 agonist	DAX1 inh confirm	SF1 AF2mut Luc	LXRb hcDAF ctr	hcDAF12 conf
O=C(CSc1ccc(F)cc1)NC1CCCCC1	2	1	7	0	-1	.	.	.	.
Cc1nc2c(-c3ccccc3)c(C)nn2c(N)c1-c1ccccc1	4	3	8	1	0	.	.	.	.
O=C(c1ccc2oc(CCc3ccccc3)nc2c1)N1CCC(O)CC1	8.2*	8.1*	11*	1	0	13*	4.9*	1	6.9*
CC(C)c1cc(C(=O)Nc2ccc3c(c2)OCO3)no1	12*	6.4*	8	2	2.0*	16*	7.1*	1	7.9*
Fc1ccc(-c2nc3n(n2)Cc2ccccc2-3)cc1	18*	5.5*	18*	0	4.2*	14*	8.6*	2	16*
Cc1cccc(NC(=O)C2COc3ccccc3O2)n1 (centres undefined)	-2	0	1	0	-1	.	.	.	.
CC(=O)Nc1ccc(NC(=O)COc2ccc(Br)cc2C)cc1	-1	1	1	2	-2	.	.	.	.
O=C(N/N=C1\C2CN3CCN(C2)CC1(c1ccccc1)C3)c1ccc(F)cc1	-1	1	10	2	-2	.	.	.	.
O=C(/C=C/Nc1ccc(F)cc1F)c1cccs1	12*	6.1*	21*	-3	2.4*	8.3*	2	1	15*
CC(=NNc1ccc2ccccc2n1)c1ccccc1O	5	5.9*	9	-4	1	0	-4	.	.
COC(=O)[C@]12C[C@H](CC(=O)NCC3CCCCC3)C(=O)N(Cc3ccco3)C1=C[C@H](C(C)(C)C)O[C@@H]2C	-2	0	-4	.	-1	.	.	.	.
COC(=O)c1ccc(-c2nc(-c3cccs3)no2)cc1	6.8*	6.8*	14*	1	1.8*	3	-2	1	4
CCCCCCC12C(=Cc3cc4c(cc31)OCCO4)c1cc(OC)c(OC)cc1C(CC(=O)O)N2C(=O)OC (centres undefined)	-1	0	-5	.	-2	.	.	.	.
O[C@H](COc1ccc(Cl)cc1)CN1CCC(C(O)(c2ccccc2)c2ccccc2)CC1	1	0	0	.	-1	.	.	.	.
CC(=Nc1ccc(C)cc1)c1sc2ccccc2c1O	11*	5.3*	15*	3	2.2*	13*	4.3*	2	13*
Cn1c(=O)c(=O)n(C)c2cc(S(=O)(=O)N3CCN(Cc4ccc5c(c4)OCO5)CC3)ccc21	1	0	-2	.	-1	.	.	.	.
CN(c1ccc(O)cc1)c1nc(-c2ccccc2)cs1	8.8*	5.0*	20*	2	0	12*	6.0*	2	6.2*
Cc1ccsc1C(=O)OCc1csc(-c2ccccc2)n1	13*	4.7*	16*	1	2.7*	21*	14*	1	14*
Fc1ccc(/C=N/NC2=Nc3cccc4cccc2c34)cc1	15*	5.2*	22*	3	2.2*	10*	8.4*	1	11*
O=C(Cn1cnc2ccccc2c1=O)N1CCN(C(=O)C2CCCO2)CC1 (centres undefined)	0	1	3	.	-1	.	.	.	.
CC(C)(C)NC(=O)NC(=O)COc1ccc(Br)cc1Br	6.6*	7.5*	17*	2	0	18*	6.0*	2	9.5*
Cc1nc2cc(NC(=O)N3c4ccccc4CC3C)ccc2n1C (centres undefined)	6.9*	6.0*	10	0	1.3*	18*	7.7*	2	8.2*
CN(C)CCN(C(=O)c1cccs1)c1nc2cc3c(cc2s1)OCCO3	7.0*	5.1*	4	1	1.4*	4.7*	5.0*	0	2
COC(=O)c1ccc2nc(NC(=O)C3CC3)sc2c1	0	0	9	1	-1	.	.	.	.
Cn1c(/C=C/c2ccccc2)nc2ccccc21	9.0*	4.6*	11*	-4	0	6.6*	2	1	14*
SMILES	hcDAF-12 act	DAX1 inh-1	hgDAF12 agonist	DAX1 inh-2	ssDAF12 agonist	DAX1 inh confirm	SF1 AF2mut Luc	LXRb hcDAF ctr	hcDAF12 conf
CCOC(=O)c1csc(NC(=O)c2cccs2)n1	4	8.7*	10	1	0	10*	6.7*	.	.
Cc1ccc(C(=O)Nc2ccc3c(c2)OCO3)cc1	20*	5.6*	13*	-2	3.3*	11*	6.0*	2	14*
COc1ccc(NC(=O)Nc2ccc(C)cc2OC(F)F)cc1OC	0	-1	-3	0	-1	.	.	.	.
Cn1c(=O)c2c(c3ccccc31)OC(C)(C)C=C2	-3	0	0	.	-1	.	.	.	.
COc1ccccc1CNC(=O)N1CCC(c2nc3ccc(Cl)cc3[nH]2)CC1	-3	-2	-2	.	-1	.	.	.	.
Cc1cc(NC(=O)c2sc3ccccc3c2O)no1	12*	6.5*	8	1	1	8.1*	6.2*	1	7.2*
Nc1nn2cc(-c3ccccc3)nc2c2ccccc12	19*	11*	21*	2	6.0*	19*	10*	2	21*
Cc1ccc(-n2c(C)nc3oc4ccccc4c(=O)c3c2=O)cc1	12*	4.5*	10	2	1.8*	8.5*	6.1*	0	9.2*
Cc1cc(C)cc(NC(=S)Nc2cccc3ccccc23)c1	3	0	2	0	-1	.	.	.	.
CCN(CC)S(=O)(=O)c1ccc(NC(=O)CCN2C(=O)C3CC=CCC3C2=O)cc1 (centres undefined)	-1	5.2*	2	1	-1	1	1	.	.
CC(C)C[C@@H]1Cc2[nH]c(=S)[nH]c(=O)c2[C@H](C)O1	-1	5.8*	1	.	-1	3	1	.	.
CCOc1ccc(CN2CCN(C/C=C/c3ccc(OC)cc3)CC2CCO)cc1 (centres undefined)	-1	0	-3	2	-1	.	.	.	.
O=C(CN1CCc2onc(-c3ccc(-n4cc(-c5ccccc5)nn4)cc3)c2C1=O)N1CCOCC1	1	3	2	.	-1	.	.	.	.
N/C(=N\OC(=O)c1cccc(Br)c1)c1ccccn1	17*	8.9*	3	-3	1.4*	17*	11*	1	12*
Cn1c(=O)c2nc(Cl)c(-c3ccccc3)nc2n(C)c1=O	-1	0	0	2	-1	.	.	.	.

Screening data as filed in PubChem BioAssay.
